Hits are enriched below; roughly 6.9% of the tested compounds scored in any of these assays.
Cy5 interf NS3h – Cy5 fluorescence quenchers or enhancers, artefact control for HCV NS3 helicase inhibitor project, biochemical, ChemBridge library, Cy5 readout | AID 720488, 2013 | Cy5-dT15 DNA with NS3h, fluorescence interference; actives lie on both sides; signal over control mean, under 1 quenches | fluorescence interference ratio at 100 µM | hit rate 6% among 16,000;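 active = compound fluorescence over control fluorescence at most 0.8, a quencher, or at least a set upper limit, an enhancer; inactive = ratio between 0.8 and the set upper limit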
NS3h inh CB – HCV NS3 helicase inhibitors, primary screen, biochemical, fluorescence polarization, ChemBridge library | hit rate 1.6% among 16,000 | AID 687043, 2013 | NS3h Cy5-dT15 DNA binding | inhibition, % at 100 µM | Hepatitis C virus NS3 helicase;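 active = inhibition above the average over every tested compound plus 3 SD, cut at about 40% in these data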
HCV NS3h conf – HCV NS3 helicase inhibitors, retest, confirmation, biochemical, fluorescence polarization, ChemBridge library; shares compounds with NS3h inh CB; NS3h binding to Cy5-dT15 DNA; inhibition, % at 100 µM; hit rate 20% among 240; AID 720485, 2013;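 active = percent inhibition of 50% or more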
SSB-DNA FP CB – E. coli SSB-DNA binding inhibitors, counter-screen for HCV NS3 helicase inhibitor project, biochemical, fluorescence polarization, selected ChemBridge compounds; AID 720486, 2013; E. coli SSB binding Cy5-dT15; hit rate 40% among 240; inhibition, % at 100 µM; shares compounds with NS3h inh CB;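 active = inhibition of at least 50%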;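 note: displacers lower Cy5 polarization so higher inhibition means more SSB displaced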
Target sequence (P0AGE0 whole entry, looked up): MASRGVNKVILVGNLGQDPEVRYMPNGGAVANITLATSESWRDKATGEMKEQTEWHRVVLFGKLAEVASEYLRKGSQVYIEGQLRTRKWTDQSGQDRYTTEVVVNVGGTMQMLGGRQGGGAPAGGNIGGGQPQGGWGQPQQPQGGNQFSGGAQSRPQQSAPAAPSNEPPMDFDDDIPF
Cy5 SSB fluor CB – Cy5 fluorescence interference with SSB-bound oligo, artefact control for HCV NS3 helicase inhibitor project, biochemical, E. coli SSB, selected ChemBridge compounds | shares compounds with NS3h inh CB | Cy5-dT15/E. coli SSB fluorescence interference; actives lie on both sides | fluorescence interference ratio at 100 µM | hit rate 8% among 240 | AID 720487, 2013;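 active = fluorescence interference ratio at or above 1.2, signal boosting, or at or below 0.8, signal quenching; inactive = ratio between 0.8 and 1.2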
Cy5 fluor confirm – Cy5-DNA-NS3h complex fluorescence interference, confirmation, artefact control for HCV NS3 helicase inhibitor project, biochemical, ChemBridge library. AID 720489, 2013. fluorescence interference ratio at 100 µM, hits read low. hit rate 44% among 240. Cy5-dT15 DNA/NS3h fluorescence interference counterscreen. shares compounds with NS3h inh CB;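 active = fluorescence interference ratio at or below 0.8 quencher or at or above a set limitenhancer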
Of the large screens only hits and unclear results are named; the others gave an inactive call (follow-up assays come after a bar, where shown).

O=C1NC(=S)N(c2ccc(Br)cc2)C(=O)/C1=C/c1ccc(-c2ccccc2C(=O)O)o1	none
O=C(NC(O)C(Cl)(Cl)Cl)C1CC=CCC1 (stereo unspecified)	none
Cc1ccc(S(=O)(=O)n2cc(C=C3C(=O)NC(=O)NC3=O)c3ccccc32)cc1	Cy5 interf NS3h 0.7
O=C1c2ccccc2-c2onc3c(Br)cc(N4CC4)c1c23	Cy5 interf NS3h 0.78
O=c1oc2ccccc2c2c1C(c1ccccc1)c1c(c3ccccc3oc1=O)O2	none
O=C1NC(=S)NC(=O)C1=Cc1ccc(OCc2cccc(C(=O)O)c2)cc1	NS3h inh CB 58 | HCV NS3h conf inactive | SSB-DNA FP CB 89 | Cy5 SSB fluor CB inactive | Cy5 fluor confirm inactive
Cc1ccc(C=C2C(=O)NC(=S)N(c3ccccc3F)C2=O)s1	NS3h inh CB 42
COC(=O)c1cccc(-c2ccc(C=C3C(=O)NC(=S)NC3=O)o2)c1	Cy5 interf NS3h 0.75
CC(C)Oc1ccccc1C=C1C(=O)NC(=O)NC1=O	NS3h inh CB 42 | HCV NS3h conf inactive | SSB-DNA FP CB inactive | Cy5 SSB fluor CB inactive | Cy5 fluor confirm inactive
CSc1ccc(CN2CCN(Cc3cc(Br)ccc3O)CC2)cc1	none
COc1ccc(N2C(=O)/C(=C/c3ccc(-c4cc(C(=O)O)ccc4Cl)o3)C(=O)NC2=S)cc1	none | HCV NS3h conf inactive | SSB-DNA FP CB 67 | Cy5 SSB fluor CB inactive | Cy5 fluor confirm 0.8
Cc1cc(-c2ccc(C=C3C(=O)NC(=O)NC3=O)o2)ccc1[N+](=O)[O-]	Cy5 interf NS3h 0.76
COc1ccc(C2c3c(c4ccccc4oc3=O)Oc3c2c(=O)oc2ccccc32)cc1Cn1nc(C)c([N+](=O)[O-])c1C	none
O=Cc1cn(Cc2ccccc2F)c2ccccc12	none
COc1ccc(C=C2C(=O)NC(=O)NC2=O)cc1OCc1ccc(Cl)cc1Cl	Cy5 interf NS3h 0.61
Cc1cccc(N2C(=O)/C(=C/c3ccc(OCc4cccc(C(=O)O)c4)cc3)C(=O)NC2=S)c1	none
O=C1NC(=O)N(c2ccc(Cl)cc2)C(=O)/C1=C\c1cc(Br)cc(Cl)c1O	none
COc1ccc(CN2CCNCC2)c(OC)c1	none
CCc1ccc(CN2CCN(C(=O)COc3ccc(Cl)cc3)CC2)cc1	none
Oc1ccc(Br)cc1CN1CCN(Cc2ccc(F)cc2)CC1	none
O=Cc1cn(Cc2ccc(Cl)c(Cl)c2)c2ccccc12	none
COc1ccc(O)c(CN2CCN(Cc3ccc(F)cc3)CC2)c1	Cy5 interf NS3h 1.2, NS3h inh CB 64 | HCV NS3h conf inactive | SSB-DNA FP CB inactive | Cy5 SSB fluor CB inactive | Cy5 fluor confirm inactive
CN(C)C(=O)C(c1ccccc1)c1ccccc1	none
Cc1cc(C=C2C(=O)NC(=S)NC2=O)c(C)n1-c1ccccc1	none
O=[N+]([O-])c1ccc(N2CCNCC2)cc1NCCOc1ccccc1	Cy5 interf NS3h 0.7
O=C1NC(=O)C(=Cc2ccccc2OCCOc2ccc([N+](=O)[O-])cc2)C(=O)N1	none
O=C(CN1CCCC1=O)NCc1ccccc1	none
Nc1ccc(Oc2ccc(N)c(N)c2)cc1N	Cy5 interf NS3h 0
CCC1(c2ccccc2)C(=O)NC(=O)N(C(=O)c2cccc(F)c2)C1=O (stereo unspecified)	none
Cc1cc(OCC(=O)c2ccccc2)c2c3c(c(=O)oc2c1)CCC3	none
O=C1NC(=S)NC(=O)C1=Cc1ccc(OCc2ccccc2)c(OCc2ccccc2)c1	none
COc1ccc(-c2ccc(C=C3C(=O)NC(=O)NC3=O)o2)c([N+](=O)[O-])c1	Cy5 interf NS3h 0.44
CCCCCC1(C)NCCN2C(=O)CSC21 (stereo unspecified)	none
CCNc1cc2oc(=O)cc(C(F)(F)F)c2cc1C	none
CN1CCN(c2ccc([N+](=O)[O-])c(NC3CC3)c2)CC1	none
COc1ccccc1OCC(=O)N1CCN(C)CC1	none
CCn1cc(C=C2C(=O)NC(=O)NC2=O)c2ccccc21	Cy5 interf NS3h 0.73
COc1ccc(C(=O)NC(Cc2cnc[nH]2)C(=O)O)cc1 (stereo unspecified)	none
CC(=O)c1ccc(OC(=O)Cc2ccccc2)cc1	none
CC1(C)CN1S(=O)(=O)c1ccc(Cl)cc1 (stereo unspecified)	none
COc1ccc(C(c2c(O)c3ccccc3oc2=O)c2c(O)c3ccccc3oc2=O)cc1Cn1nc(C)c([N+](=O)[O-])c1C	none
CCc1ccc(N2C(=O)NC(=O)/C(=C/C=C/c3ccco3)C2=O)cc1	NS3h inh CB 42
COc1ccccc1CN1CCN(Cc2cc(Br)ccc2O)CC1	none
Cc1nc2ccc(I)cc2c(=O)n1-c1ccc([N+](=O)[O-])cc1Cl	none
O=C1/C(=C/c2ccccc2O)N2CCC1CC2	none
Cc1cccc(N2C(=O)NC(=O)/C(=C/c3ccc(-c4ccc(C(=O)O)c(Cl)c4)o3)C2=O)c1	none
Cc1ccc(C=C2C(=O)NC(=O)NC2=O)cc1[N+](=O)[O-]	none
COc1ccc(C=C2C(=O)NC(=O)NC2=O)c(OC)c1	NS3h inh CB 61 | HCV NS3h conf inactive | SSB-DNA FP CB inactive | Cy5 SSB fluor CB inactive | Cy5 fluor confirm inactive
O=C1NC(=O)N(c2ccccc2F)C(=O)/C1=C/c1ccc(-c2cc(C(=O)O)ccc2Cl)o1	none | HCV NS3h conf 92 | SSB-DNA FP CB inactive | Cy5 SSB fluor CB inactive | Cy5 fluor confirm inactive
O=C1NC(=O)C(=Cc2ccc(-c3ccc(C(=O)O)cc3)o2)C(=O)N1	NS3h inh CB 69 | HCV NS3h conf inactive | SSB-DNA FP CB inactive | Cy5 SSB fluor CB inactive | Cy5 fluor confirm 0.8
COc1ccc(O)c(CN2CCN(Cc3ccc(Br)cc3)CC2)c1	none
Cc1ccc(C)c(COc2cc(C)cc3oc(=O)c4c(c23)CCC4)c1	none
O=C1NC(=S)NC(=O)C1=Cc1ccc(OCc2cccc3ccccc23)cc1	NS3h inh CB 53 | HCV NS3h conf inactive | SSB-DNA FP CB 66 | Cy5 SSB fluor CB inactive | Cy5 fluor confirm inactive
COc1ccc(CN2CCNCC2)cc1OC	none
O=S(=O)(c1cc(Cl)c(O)c(Cl)c1)c1cc(Cl)c(O)c(Cl)c1	none
O=C1NC(=O)N(c2ccc(Br)cc2)C(=O)/C1=C/C=C/c1ccccc1	none
COC(=O)N1[C@H](c2ccccc2)[C@@H]1c1ccccc1	Cy5 interf NS3h 0.68
Cc1cc(C)cc(-n2c(C)cc(C=C3C(=O)NC(=O)NC3=O)c2C)c1	none
Cc1ccc(N2C(=O)NC(=O)/C(=C\c3ccc(-c4ccc(Cl)c(C(=O)O)c4)o3)C2=O)cc1	NS3h inh CB 62 | HCV NS3h conf 75 | SSB-DNA FP CB 62 | Cy5 SSB fluor CB inactive | Cy5 fluor confirm inactive
O=C1CC(=O)N(c2ccc(F)cc2)C(=S)N1	none
